Structures are written as SMILES. Values joined by “and” are separate entries in the source; they are usually repeats but may differ in a detail not shown here. Equal entries are not always repeated. About 83,000 compounds went through this panel and 20% of them were active in at least one assay; those are over-represented in the sample as a whole.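 Activity criterion: percent growth below 10, measured after cells in 96-well plates were exposed to a single compound concentration for 48 hours.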 Unmarked numbers belong to inactive results. Active and inactive are the calls of the source.

The subject of the test is MDA-MB-468 breast. The experiment in a line: NCI-60 one-dose screen, 48 h (100 = growth as untreated, 0 = no growth, -100 = all killed). As to conditions: 10 µM unless noted.
On to `CC(C)C(NC(=O)C1(NC(=O)OCc2ccccc2)CCCC1)C(=O)O` (stereo not given), for which the growth was 112%.

On to `NC(=S)N/N=C/c1ccc(OC(=O)COc2ccccc2)cn1`, for which the growth was 29.7%. On to `N[C@@H]1CCN(C(=O)c2cc3cc(Cl)c(F)c(F)c3[nH]2)C1`, for which the growth was 81.6%. Regarding `Cn1nc(C(F)(F)F)cc1-c1cc(Cl)c(OCc2ccc(Cl)cc2)c(-c2ccc(Cl)c(C(F)(F)F)c2)c1O`, the growth is -16.1% (active).

Consider `CCOC(=O)c1c(Nc2ccccc2)nn2c(N)c(C#N)c(-c3ccc(OC)cc3)nc12`, for which the growth is 73.1%.

In the case of `CN1CCN(Cc2occc(=O)c2O)CCN(C)CCN(Cc2occc(=O)c2O)CC1`, the growth is 111% and 87.9%. Next, `Cc1cc(CO)c(O)c(CO)c1`: 106%; `CCCCNNC(=O)c1ccc(Br)cc1`: 60.1%. `N#C/C(=C\c1ccc2c(c1)OCO2)c1ccccc1`: the growth was 24.8%.

As to `C=C(C)[C@@H]1CC[C@]2(C(=O)N3CCOCC3)CC[C@]3(C)[C@H](CC[C@@H]4[C@@]5(C)C/C(=C/c6ccncc6)C(=O)C(C)(C)[C@@H]5CC[C@]43C)[C@@H]12`, the growth is 21.4%. Regarding `O=C(/C=C/c1ccc(F)cc1)Nc1cccc2cccnc12`, the growth is -19.1% (active). Take `N#Cc1c(N)nc2c(nnn2-c2cccc(Br)c2)c1N`: the growth was 92.9%.

For the molecule `O=C1Nc2ccc(F)cc2/C1=C/c1nc(-c2ccc(F)cc2)n2ccccc12`, the growth is 113%. Next, `Cc1cc(Nc2cccc(C(F)(F)F)c2)n2c(nc3ccccc32)c1C#N`: -4.87% (active). With `C[n+]1c2ccccc2nc2ccccc21`, the growth is 9.7% (active). For the molecule `COc1ccc(/C(=C/c2ccc3ccccc3c2)c2nn[nH]n2)cc1OC`, the growth was 60.2%. For `CC(=O)OCC1O[C@@H](OC(C)=O)[C@@H](NC(=O)NS(=O)(=O)c2ccccc2)C(OC(C)=O)[C@@H]1OC(C)=O` (stereo not given in full) the value was 107%; for `O=C1NC(=O)/C(=C/c2ccc3nccc(-c4ccncc4)c3c2)S1`, -49.2% (active).

For `COc1cccc(-c2nc3sccn3c2-c2ccnc(NCCNS(=O)(=O)c3cccc(F)c3)c2)c1`, the growth is 25.6%.

On to `COc1cc2c(c(OC)c1OC)CCC(c1cccc(C(=O)Nc3ccccc3Br)c1)O2` (stereo not given), for which the growth is 85.2%. For `COc1cc2nc(Cl)nc(Nc3cccc(C(=O)/C=C/c4ccc(F)cc4)c3)c2cc1OC`, the growth was 74.3%. Turning to `Cc1cc(C)c2c(n1)sc1c(Nc3ccc(Cl)cc3Cl)ncnc12`, the growth is 16.9%. Regarding `O=C1CCC(C(=O)NCCNCCNC(=O)C2CCC(=O)N2)N1` (stereo not given), the growth is 89.7%.

For `Cn1ccc(Cc2cnc(N)s2)n1`, the growth is 103%. Turning to `O=C1N=C(N2CCOCC2)S/C1=C\c1cn(-c2ccccc2)nc1-c1ccccc1`, the growth is 83.3%. `COc1cc(Nc2ccnc(N3CCN(c4ccnc5cc(Cl)ccc45)CC3)n2)cc(OC)c1`: the growth is -0.859% (active).

Turning to `C#Cc1cc(C(=O)Nc2ccc(CNCCN3CCOCC3)c(C(F)(F)F)c2)ccc1C`, the growth was 82.8%.

With `CCCn1cnc2c(c1=N)C(c1ccc(F)cc1)c1sc3c(C)cccc3c1O2` (stereo not given), the growth was -26.7% (active). Next, `Cc1csc(/N=C(N)/N=C(\N)c2cccnc2)n1`: 91.9%. Next, `C/C(=N\Nc1ccc([N+](=O)[O-])cn1)c1ccc(N)cc1`: 99.7%; `COc1ccc(CCN2C(=O)/C(=C/c3ccc(C4Oc5ccccc5C5CC(c6cccc(OC)c6)=NN54)cc3)SC2=S)cc1` (stereo not given): 107%; `Clc1ccc(/C=C/c2nc(N3CCOCC3)c3nc(Cl)c(Cl)cc3n2)cc1`: 102%. Take `CS(=O)(=O)c1ccc(/C(=N/N=C(N)N)c2ccc(Cl)cc2)cc1`: the growth was 68.5%. As to `COc1cc(C(=O)c2cc(C)c3[nH]c4ccc(Cl)cc4c3c2C)cc(OC)c1OC`, the growth was -13.2% (active). Consider `CN1CC[C@@H](c2c(O)cc(O)c3c(=O)cc(-c4ccccc4Cl)oc23)[C@@H]1CO`, for which the growth is -44.2% (active). As to `CC1=Nc2cnc(Nc3ccc(OCCN4CCCCC4)cc3)nc2Nc2ccccc21`, the growth was 63.4%.

For `CC[C@@]1(O)C(=O)OCc2c1cc1n(c2=O)Cc2c-1nc1ccccc1c2/C=N/OC(C)(C)C`, the growth is -44.5% (active).

Regarding `O=C(Oc1cccc(OC(=O)c2ccccc2)c1)c1ccccc1`, the growth is 110% and 101%. Next, `COc1ccc(/C(C)=C(\c2ccc(Cl)cc2)c2ccc(OCCN3CCCCC3)cc2)cc1`: 55.5%; `CCCCCC[C@@H](O)C/C=C\CCCCCCCC(=O)OCCOC`: 104%.

Source of the values: PubChem BioAssay (NCI).
